Assay results: PubChem BioAssay (NCI)
“And” between values parts separate entries of the source, which are not always exact repeats. Equal values may be shown once. About 79,000 compounds went through this panel and 15% of them were active in at least one assay; those are over-represented in the sample as a whole. The source made the active and inactive calls. No stated cut-off is given here; in the data, active means growth inhibition above about 70%; inactive means the rest.

Legend:
[1] = NCI Yeast Anticancer Drug Screen. Data for the rad50 strain (AID 155);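 further: 0% = growth of vehicle-only cultures of the same strain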; details: S. cerevisiae rad50 strain growth inhibition, active compounds read high; at 50.0 µM unless noted
In short: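 Compounds were tested on a yeast strain with an engineered DNA damage repair alteration; the reported value is growth inhibition normalised to vehicle treatment.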

[2] = NCI Yeast Anticancer Drug Screen. Data for the mec2-1 strain (AID 157); details: S. cerevisiae mec2-1 strain, active compounds read high; at 50.0 µM unless noted
In short: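 Strain: mec2-1 (DNA repair/cell cycle alteration). Compound exposure, then growth measured; inhibition expressed relative to vehicle.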

[3] = NCI Yeast Anticancer Drug Screen. Data for the sgs1 mgt1 strain (AID 161);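 further: 0% = growth of cultures given vehicle only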; details: S. cerevisiae sgs1 mgt1 strain, active compounds read high; at 50.0 µM unless noted
In short: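 Inhibition of yeast growth, normalised to vehicle-treated controls, is reported for a strain bearing genetic alterations in DNA damage repair.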

[4] = NCI Yeast Anticancer Drug Screen. Data for the cln2 rad14 strain (AID 165);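 further: 0% = growth equal to vehicle treated cultures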; details: S. cerevisiae cln2 rad14 strain, active compounds read high; at 50.0 µM unless noted
In short: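 Compounds are applied to the cln2 rad14 yeast strain, and growth is then compared with that of vehicle-treated cultures to give inhibition.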

[5] = NCI Yeast Anticancer Drug Screen. Data for the bub3 strain (AID 167); details: S. cerevisiae bub3 mutant strain, active compounds read high; at 50.0 µM unless noted
In short: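 Growth of a checkpoint-deficient yeast mutant is measured after compound exposure. Values represent inhibition relative to vehicle.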

[6] = NCI Yeast Anticancer Drug Screen. Data for the mlh1 rad18 strain (AID 175); details: S. cerevisiae mlh1 rad18 strain growth inhibition, active compounds read high; at 50.0 µM unless noted
In short: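 Read-out is yeast growth inhibition, calculated against vehicle-only controls. The compound was applied to a strain engineered with DNA damage repair alterations.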

Measured: growth inhibition

CCCSc1ncnc2nc[nH]c12
inactive: [1] 23.6% | [2] -1% | [3] 9.7% | [4] -15.1% | [5] -13.7% | [6] 16.9%

O=[N+]([O-])c1ccc[nH]1
inactive: [1] -6.15% | [2] -9.95% | [3] -4.2% | [4] 15.3% | [5] 3% | [6] 2%

Cc1ccccc1NC(=O)C(=O)CC(=O)c1sc(-n2nc(-c3ccccc3)cc2-c2ccccc2)nc1C
inactive: [1] 12.3% | [2] -4.3% | [3] 5.45% | [4] 16.4% | [5] 2.05% | [6] -17.8%

Cc1ccc(C(=O)O)c(/C=C2\Cc3cc(C)cc(C)c3C2=O)c1
inactive: [1] 21.1% | [2] 14.8% | [3] 24.6% | [4] 16.6% | [5] 9.85% | [6] 29.7%

COC(=O)C(C(=O)C(=O)Nc1ccccc1OC)c1csc(-n2nc(-c3ccccc3)cc2-c2ccccc2)n1 (centres undefined)
inactive: [1] 0.65% | [2] -7.85% | [3] -11.2% | [4] 21.4% | [5] 52.1% | [6] 4.95%

CCN(CCNS(C)(=O)=O)c1ccc(N)c(C)c1
inactive: [1] -15.3% and -11.2% | [2] -17.2% and -6.1% | [3] -23.1% and -14.5% | [4] 1.5% and -19.1% | [5] -17.9% and 1.95% | [6] -4.05% and 6.35%

Cc1cccc2c1/C(=C1/c3ccccc3C(=O)c3cccc(C)c31)c1ccccc1C2=O
inactive: [1] -4.85% | [2] -24.1% | [3] -3.45% | [4] 14.3% | [5] -1.2% | [6] -6.15%

CCOC(=O)C(NC(C)=O)(Nc1ccc(S(N)(=O)=O)cc1)C(F)(F)F (centres undefined)
inactive: [1] -16.2% | [2] 1.55% | [3] 3.95% | [4] 27.6% | [5] 7.7% | [6] -28.9%

CCOC(=O)C(N)CSC(=O)NC (centres undefined)
inactive: [1] 24.9% | [2] -3.4% | [3] 16% | [4] 3.2% | [5] 20.9% | [6] -49.5%

Cc1cc(C)c(-c2noc(-c3ccc(Cl)cc3)c2C2=NCCN2)c(C)c1
inactive: [1] 29.9% | [2] 18.3% | [3] 18.1% | [4] 38.6% | [5] 17.7% | [6] 8.45%

c1ccc(C(=NN=C(c2ccccc2)c2ccccc2)c2ccccc2)cc1
inactive: [1] 17.9% | [2] 23.9% | [3] 8.4% | [4] 30.5% | [5] 1.25% | [6] 6.25%

CC(C)NC(=O)OCc1c(COC(=O)NC(C)C)c(-c2ccc(F)cc2F)n2c1CCC2
inactive: [1] 12% | [2] 4% | [3] 10% | [4] 8.6% | [5] -13.6% | [6] -12.7%

COc1cc(OC)c(-c2cc(=O)c3c(OC)c(OC)c(OC)c(OC)c3o2)cc1OC
inactive: [1] -2.95% | [2] -3.8% | [3] -2.8% | [4] -44% | [5] 36.2% | [6] -21.1%

CCC[N+](C)(C)CCC#N
inactive: [1] -4.55% | [2] 10.9% | [3] 4.2% | [4] -14% | [5] 17.1% | [6] 5.25%

N#CCc1nc(-c2cc3ccc(O)cc3oc2=O)cs1
inactive: [1] 19.1% | [2] 8.45% | [3] -25.9% | [4] 2.8% | [5] -12.4% | [6] -40.8%

Cc1ccc(-c2c(C#N)c(O)n(NS(=O)(=O)c3ccccc3)c(=O)c2C#N)cc1
inactive: [1] 4.45% | [2] 6.4% | [3] -30.4% | [4] 0.8% | [5] -14.3% | [6] -11.7%

Cc1cc(N(CCCCl)CCCCl)ccc1C=Nc1cc(Cl)c(O)c(Cl)c1
active: [1] 71.8% | [3] 84.8%
inactive: [2] 6.15% | [4] -13.9% | [5] 53% | [6] 57.2%

CC(C)(C)SC(=S)SCC(=O)c1ccc(F)cc1
inactive: [1] 4.35% | [2] -36.4% | [3] 8.65% | [4] -10.4% | [5] -1.65% | [6] 1.5%

CN(Cc1ccccc1)c1cc(=O)n(C)c(=O)[nH]1
inactive: [1] 7.3% | [2] 15.8% | [3] 35.8% | [4] 14% | [5] 25.6% | [6] -6.8%
